For 13 compounds, growth results are on record in PubChem BioAssay (NCI).

Among the test systems are SK-MEL-2 melanoma; EKVX NSCLC; SN12C renal; UO-31 renal; TK-10 renal; ACHN renal; CAKI-1 renal; A498 renal; MOLT-4 leukemia; CCRF-CEM leukemia.
Assay in all cases: NCI-60 one-dose screen, 48 h (100 = growth as untreated, 0 = no growth, -100 = all killed)
Settings in all cases: 10 µM

Compounds without any hit were thinned out: in the full panel of roughly 83,000, 20% have a hit.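 A percent growth of 40 corresponds to 60% growth inhibition; 0 means no net growth; -100 means all cells died. Active threshold: below 10.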 Unmarked numbers belong to inactive results. Calls of active or inactive are those of the source.

With `COc1ccc(C(c2ccc(OCCN(C)C)cc2)c2cc3ccccc3c3ccccc23)cc1` (configuration not stated), the growth in the test with SK-MEL-2 melanoma was 86.4%; in the test with EKVX NSCLC it was 56.6%; in the test on SN12C renal it was 64.4%; with UO-31 renal, 72.2%; with TK-10 renal, 88%; in the test on ACHN renal it was 21.6%. Besides, the growth with CAKI-1 renal is 76.5%; with A498 renal it was 101%; in the test with MOLT-4 leukemia it was 5.83% (active).
With `COc1ccc(-c2cc(-c3ccc(Cl)cc3)nc(SCCCCCCC(=O)NO)n2)cc1OC`, the growth in the test with SK-MEL-2 melanoma was 89.3%; in the test with EKVX NSCLC, 51.6%; in the test on SN12C renal, 70.6%; in the test on UO-31 renal, 20.1%; in the test on TK-10 renal it was 61.1%; with ACHN renal, 38.1%. Moreover, the growth in the test on CAKI-1 renal was 30.3%; in the test on A498 renal it was 67.9%; in the test with MOLT-4 leukemia, 16.2%.
For `CCC(C)[C@H](NC(C)=O)C(=O)N[C@@H](CCCNC(=N)N)C(=O)N[C@@H](CCCCN)C(=O)N[C@@H](CC1CCC(O)CC1)C(=O)NC(C(=O)N[C@@H](CCSC)C(=O)N[C@@H](CCCNC(=N)N)C(=O)N[C@@]1(C)CCC/C=C\CCC[C@@](C)(C(=O)NC(C(=O)N[C@@H](CCC(=O)O)C(=O)N[C@@H](CC(C)C)C(=O)N[C@H](C(=O)N[C@@H](CCC(=O)O)C(N)=O)C(C)C)[C@@H](C)O)NC(=O)[C@H](CCC(N)=O)NC(=O)[C@H](CC(C)C)NC(=O)[C@H](CC(C)C)NC1=O)[C@@H](C)O` (some centres not stated), the growth was 100% in the test with SK-MEL-2 melanoma; 99.5% with EKVX NSCLC; 93.2% in the test on SN12C renal; 106% in the test with UO-31 renal; 96.4% with TK-10 renal; 106% in the test with ACHN renal. For the same compound, the results for the growth with CAKI-1 renal, with A498 renal and in the test with MOLT-4 leukemia were 99.4%, 120% and 97.3%, respectively.
With `Cc1cc(O)ccc1C1=NN(c2ccc(S(C)(=O)=O)cc2)C(=O)CC1`, the growth is 68.7% in the test with SK-MEL-2 melanoma; 72.2% with EKVX NSCLC; 90.3% in the test on SN12C renal; 48.8% in the test on UO-31 renal; 105% in the test with TK-10 renal; 79.7% with ACHN renal. Further, the growth in the test on CAKI-1 renal was 25.4%; in the test with CCRF-CEM leukemia, 69.7%; in the test on MOLT-4 leukemia it was 52.7%.
Consider `COc1ccc(-c2nn(-c3cccc(Cl)c3)cc2-c2c(C#N)c(=O)n3[nH]c(-c4ccc(C)cc4)nc3c2C#N)cc1`, for which the growth was 46% in the test on SK-MEL-2 melanoma; 37.9% in the test with EKVX NSCLC; 60.9% with SN12C renal; 34.7% in the test on UO-31 renal; 58% in the test with TK-10 renal; 43.2% in the test with ACHN renal. Moreover, the values for the growth in the test with CAKI-1 renal, in the test with CCRF-CEM leukemia and with MOLT-4 leukemia were 15.2%, 31.4% and -23.8% (active), respectively.
For `CC[C@@H](C(=O)[C@@H](C)[C@@H](O)[C@H](C)[C@@H]1O[C@@H]([C@@H](CC)C(=O)O)CC[C@@H]1C)C1O[C@]2(C=CC(=O)[C@]3(CC[C@@](C)([C@H]4CC[C@](O)(CC)[C@H](C)O4)O3)O2)[C@H](C)C[C@@H]1C` (some centres not stated), the growth in the test on SK-MEL-2 melanoma is 40.7%; in the test with EKVX NSCLC, 38%; with SN12C renal, 27.6%; in the test on UO-31 renal it was 24.3%; in the test with TK-10 renal, 57.7%; in the test with ACHN renal, 31.6%. Also, the growth in the test with CAKI-1 renal is 27%; in the test on A498 renal, -11.4% (active); in the test with MOLT-4 leukemia, 40.6%.
Regarding `CCn1c(SCCc2ccccc2)nnc1-c1nn(-c2ccc(Cl)cc2Cl)c(-c2ccc(Cl)cc2)c1C`, the growth with SK-MEL-2 melanoma is 53.8%; with EKVX NSCLC it was 52.6%; in the test with SN12C renal it was 70.3%; in the test with UO-31 renal it was 53.5%; in the test on TK-10 renal, 75.3%; with ACHN renal it was 61%. For the same compound, the growth in the test on CAKI-1 renal is 64.4%; in the test on A498 renal, 96.6%; in the test on MOLT-4 leukemia, 41.6%.
On to `CC(C)(C)OC(=O)N1CCc2c(sc3ncnc(N/N=C/c4cccc5ccccc45)c23)C1`, for which the growth is 49.4% in the test with SK-MEL-2 melanoma; 8.53% (active) with EKVX NSCLC; 32.8% in the test on SN12C renal; -8.22% (active) in the test on UO-31 renal; 36.9% in the test on TK-10 renal; 6.63% (active) in the test with ACHN renal. Moreover, the growth in the test on CAKI-1 renal was 24.2%; in the test with A498 renal, 4.77% (active); with MOLT-4 leukemia, 14.4%.
On to `CC(=O)N[C@H](C(=O)N[C@@H](CCCNC(=N)N)C(=O)N[C@@H](CCCCN)C(=O)N[C@@H](CCCNC(=N)N)C(=O)NC(C(=O)N[C@@H](CC(C)C)C(=O)N[C@@H](CCCNC(=N)N)C(=O)N[C@@]1(C)CCC/C=C\CCC[C@@](C)(C(=O)N[C@@H](CCCNC(=N)N)C(=O)N[C@@H](CCC(=O)O)C(=O)N[C@@H](CC(C)C)C(=O)N[C@H](C(=O)N[C@@H](CCC(=O)O)C(N)=O)C(C)C)NC(=O)[C@H](CCC(N)=O)NC(=O)[C@H](CC(C)C)NC(=O)[C@H](CC(C)C)NC1=O)[C@@H](C)O)C(C)C` (some centres not stated), for which the growth with SK-MEL-2 melanoma is -6.77% (active); in the test with EKVX NSCLC it was 0.7% (active); in the test with SN12C renal it was -52% (active); in the test on UO-31 renal, 78.5%; in the test on TK-10 renal, -37.3% (active); with ACHN renal it was 41.2%. Also, the growth in the test with CAKI-1 renal was 32.3%; in the test on A498 renal it was 26.9%; in the test on MOLT-4 leukemia it was 32.7%.
For the compound `Cc1cc(CCNC=O)c(C)c2c1sc1ccccc12`, the growth is 109% in the test on SK-MEL-2 melanoma; 56.6% with EKVX NSCLC; 79.7% in the test with SN12C renal; 91.2% in the test on UO-31 renal; 94.4% in the test with TK-10 renal; 99.8% with ACHN renal. For the same compound, the values for the growth with CAKI-1 renal, in the test with A498 renal and in the test on MOLT-4 leukemia were 80.7%, 72.8% and 94.5%, respectively.
Consider `C=CCn1c(SCC(=O)Nc2ccc(C(=O)/C=C/c3cc(OC)c(OC)c(OC)c3)cc2)nnc1-c1cc(-c2ccc(Cl)cc2)nc2ccccc12`, for which the growth was 103% in the test with SK-MEL-2 melanoma; 86.4% in the test with EKVX NSCLC; 86.8% in the test with SN12C renal; 57.1% with UO-31 renal; 113% with TK-10 renal; 86.1% in the test with ACHN renal. Further, the growth in the test on CAKI-1 renal is 67.2%; in the test on A498 renal, 80.6%; in the test on MOLT-4 leukemia it was 52.6%.
Consider `COc1ccccc1-n1c(-c2sc(NC(C)=O)nc2C)n[nH]c1=S`, for which the growth is 106% in the test with SK-MEL-2 melanoma; 67.6% with EKVX NSCLC; 101% in the test with SN12C renal; 70.1% in the test with UO-31 renal; 130% in the test on TK-10 renal; 108% in the test with ACHN renal. The growth in the test with CAKI-1 renal is 81%; with CCRF-CEM leukemia it was 97.3%; in the test on MOLT-4 leukemia, 92.9%.
As for `CNC(=O)c1cn(C2CC2)c2cc(N3CCN(C(=O)c4cc(OC)c(OC)c(OC)c4)CC3)c(F)cc2c1=O`, the growth with SK-MEL-2 melanoma was 94.8%; with EKVX NSCLC, 91.2%; in the test with SN12C renal, 101%; with UO-31 renal it was 79%; in the test with TK-10 renal it was 92.1%; with ACHN renal it was 99.4%. Further, the values for the growth with CAKI-1 renal, with A498 renal and with MOLT-4 leukemia were 90.9%, 88.4% and 99.7%, respectively.
